Reference: PubChem BioAssay AID1159580 (chemical genetic matrix, 2015)
In all, about 5,500 compounds went through this assay and about 2,000 (36%) were called active. Roughly 18% stayed inconclusive and do not appear here. Cut-off read from the data, not from the text of the source: active = normalized growth mostly below about 0.91 (no sharp cut-off); inconclusive = no clear call, values can overlap the other calls; inactive = mostly above about 0.92. The list shows a part of the results.

Assay: chemical genetic growth profiling, strain panel (AID 1159580);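 note: tested at 20 µM; growth read once vehicle control cultures reached saturation at 30 °C; 1 = growth at the plate median or of vehicle wells; lower values mean less growth of the strain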
Details: S. cerevisiae deletion strains, growth OD
[1] = locus YAL021C, strain ccr4, stronger effect = lower value
[2] = locus YAL026C, strain drs2, stronger effect = lower value
[3] = locus YAL030W, strain snc1, stronger effect = lower value
[4] = locus YBL061C, strain skt5, stronger effect = lower value
[5] = locus YBR009C, strain hhf1, stronger effect = lower value
[6] = locus YBR023C, strain chs3, stronger effect = lower value
[7] = locus YBR171W, strain sec66, stronger effect = lower value
[8] = locus YBR231C, strain swc5, stronger effect = lower value
[9] = locus YBR279W, strain paf1, stronger effect = lower value
[10] = locus YCL011C, strain gbp2, stronger effect = lower value
[11] = locus YCL016C, strain dcc1, stronger effect = lower value
[12] = locus YCL069W, strain vba3, stronger effect = lower value
[13] = locus YCR088W, strain abp1, stronger effect = lower value
[14] = locus YDL005C, strain med2, stronger effect = lower value
[15] = locus YDL040C, strain nat1, stronger effect = lower value
[16] = locus YDR001C, strain nth1, stronger effect = lower value
[17] = locus YDR069C, strain doa4, stronger effect = lower value
[18] = locus YDR137W, strain rgp1, stronger effect = lower value
[19] = locus YDR159W, strain sac3, stronger effect = lower value
[20] = locus YDR297W, strain sur2, stronger effect = lower value
[21] = locus YDR334W, strain swr1, stronger effect = lower value
[22] = locus YDR335W, strain msn5, stronger effect = lower value
[23] = locus YDR392W, strain spt3, stronger effect = lower value
[24] = locus YEL003W, strain gim4, stronger effect = lower value
[25] = locus YEL037C, strain rad23, stronger effect = lower value
[26] = locus YEL061C, strain CIN8 (second series), stronger effect = lower value
[27] = locus YER015W, strain faa2, stronger effect = lower value
[28] = locus YER016W, strain bim1, stronger effect = lower value
[29] = locus YER111C, strain swi4, stronger effect = lower value
[30] = locus YER155C, strain BEM2 (second series), stronger effect = lower value
[31] = locus YFR010W, strain ubp6, stronger effect = lower value
[32] = locus YGL167C, strain pmr1, stronger effect = lower value
[33] = locus YGL173C, strain kem1, stronger effect = lower value
[34] = locus YGL227W, strain vid30, stronger effect = lower value
[35] = locus YGL240W, strain doc1, stronger effect = lower value
[36] = locus YGL253W, strain hxk2, stronger effect = lower value
[37] = locus YHR013C, strain ard1, stronger effect = lower value
[38] = locus YHR027C, strain rpn1, stronger effect = lower value
[39] = locus YHR142W, strain chs7, stronger effect = lower value
[40] = locus YJL092W, strain hpr5, stronger effect = lower value
[41] = locus YJL095W, strain BCK1 (second series), stronger effect = lower value
[42] = locus YJL115W, strain asf1, stronger effect = lower value
[43] = locus YJL129C, strain trk1, stronger effect = lower value
[44] = locus YJL154C, strain vps35, stronger effect = lower value
[45] = locus YJL164C, strain tpk1, stronger effect = lower value
[46] = locus YJL166W, strain qcr8, stronger effect = lower value
[47] = locus YKL160W, strain elf1, stronger effect = lower value
[48] = locus YKR026C, strain gcn3, stronger effect = lower value
[49] = locus YKR091W, strain srl3, stronger effect = lower value
[50] = locus YLL001W, strain dnm1, stronger effect = lower value
[51] = locus YLL026W, stronger effect = lower value
[52] = locus YLL041C, strain sdh2, stronger effect = lower value
[53] = locus YLR027C, strain aat2, stronger effect = lower value
[54] = locus YLR221C, strain rsa3, stronger effect = lower value
[55] = locus YLR258W, strain gsy2, stronger effect = lower value
[56] = locus YLR262C, strain YPT6 (second series), stronger effect = lower value
[57] = locus YLR320W, strain mms22, stronger effect = lower value
[58] = locus YLR342W, strain FKS1, stronger effect = lower value
[59] = locus YLR357W, strain rsc2, stronger effect = lower value
[60] = locus YLR370C, strain arc18, stronger effect = lower value
[61] = locus YLR384C, strain iki3, stronger effect = lower value
[62] = locus YML120C, strain ndi1, stronger effect = lower value
[63] = locus YMR058W, strain fet3, stronger effect = lower value
[64] = locus YMR125W, strain sto1, stronger effect = lower value
[65] = locus YMR129W, stronger effect = lower value
[66] = locus YMR205C, strain PFK2, stronger effect = lower value
[67] = locus YMR231W, strain pep5, stronger effect = lower value
[68] = locus YNL071W, strain lat1, stronger effect = lower value
[69] = locus YNL209W, strain ssb2, stronger effect = lower value
[70] = locus YNL248C, strain rpa49, stronger effect = lower value
[71] = locus YNL322C, strain KRE1 (second series), stronger effect = lower value
[72] = locus YNR049C, strain mso1, stronger effect = lower value
[73] = locus YOR001W, strain rrp6, stronger effect = lower value
[74] = locus YOR070C, strain gyp1, stronger effect = lower value
[75] = locus YOR080W, strain dia2, stronger effect = lower value
[76] = locus YOR083W, strain WHI5, stronger effect = lower value
[77] = locus YOR106W, strain vam3, stronger effect = lower value
[78] = locus YOR265W, strain rbl2, stronger effect = lower value
[79] = locus YOR270C, strain vph1, stronger effect = lower value
[80] = locus YOR290C, strain snf2, stronger effect = lower value
[81] = locus YPL051W, strain arl3, stronger effect = lower value
[82] = locus YPL078C, strain atp4, stronger effect = lower value
[83] = locus YPL106C, strain sse1, stronger effect = lower value
[84] = locus YPL240C, strain hsp82, stronger effect = lower value

Measured: normalized growth

Cc1ccc2c(Cl)cc(Cl)c(O)c2n1
inactive: [1] 0.998 | [2] 1.02 | [3] 1.01 | [4] 1.02 | [5] 1.02 | [6] 1.02 | [7] 1.04 | [8] 1.03 | [9] 1.02 | [10] 1.01 | [11] 1.02 | [12] 1.01 | [13] 1.02 | [14] 1.02 | [15] 1.02 | [16] 1.02 | [17] 1.03 | [18] 1.06 | [19] 1.02 | locus YDR195W, strain ref2 0.987 | [20] 1.02 | [21] 1.02 | [22] 1.01 | [23] 1.02 | [24] 1.01 | [25] 1.02 | [26] 1.01 | [27] 1.01 | [28] 1.02 | [29] 1.02 | [30] 1.02 | [31] 1.01 | [32] 1.03 | [33] 1.02 | [34] 1.05 | [35] 1.02 | [36] 1.01 | [37] 1.04 | [38] 1.02 | [39] 1.03 | [40] 1.02 | [41] 1.04 | [42] 1.03 | [43] 1.02 | [44] 1.02 | [45] 1.02 | [46] 1.04 | locus YJL187C, strain SWE1, stronger effect = lower value 0.999 | [47] 1.02 | [48] 1.02 | [49] 1.02 | [50] 1.02 | [51] 0.999 | [52] 1.03 | [53] 1.02 | [54] 1.01 | [55] 1.02 | [56] 1 | [57] 1.03 | [58] 1.05 | [59] 1.04 | [60] 1.02 | [61] 1.03 | [62] 1 | [63] 1.01 | [64] 1.02 | [65] 1.01 | [66] 1.02 | [67] 1.02 | [68] 1.01 | [69] 1.01 | [70] 1.01 | [71] 1.03 | [72] 1.03 | [73] 1.02 | [74] 1.03 | [75] 1.02 | [76] 1.03 | [77] 1.01 | [78] 1.01 | [79] 1.02 | [80] 1.03 | [81] 1.01 | [82] 1.01 | [83] 1 | [84] 1.01

Oc1c(I)cc(Cl)c2cccnc12
active: [1] 0.0783 | [2] 0.0852 | [3] 0.074 | [4] 0.0782 | [5] 0.0791 | [6] 0.0818 | [7] 0.115 | [8] 0.0829 | [9] 0.0782 | [10] 0.0716 | [11] 0.0859 | locus YCL061C, strain MRC1, stronger effect = lower value 0.0889 | [12] 0.0861 | [13] 0.0839 | [14] 0.0947 | [15] 0.0731 | [16] 0.0804 | [17] 0.0805 | [18] 0.12 | [19] 0.115 | locus YDR195W, strain ref2 0.156 | [20] 0.074 | [21] 0.0896 | [22] 0.0873 | [23] 0.119 | [24] 0.0685 | [25] 0.0804 | [26] 0.0788 | [27] 0.0769 | [28] 0.0802 | [29] 0.103 | [30] 0.127 | [31] 0.0904 | [32] 0.0969 | [33] 0.088 | [34] 0.0887 | [35] 0.104 | [36] 0.0777 | [37] 0.139 | [38] 0.0784 | locus YHR030C, strain SLT2, stronger effect = lower value 0.148 | locus YHR079C, strain IRE1, stronger effect = lower value 0.134 | [39] 0.104 | [40] 0.0829 | [41] 0.0763 | locus YJL095W, strain BCK1, stronger effect = lower value 0.127 | [42] 0.101 | [43] 0.102 | [44] 0.0859 | [45] 0.0769 | [46] 0.0785 | locus YJR066W, strain TOR1, stronger effect = lower value 0.00414 | [47] 0.0922 | [48] 0.0898 | [49] 0.0766 | [50] 0.0857 | [51] 0.0726 | [52] 0.0731 | [53] 0.071 | locus YLR113W, strain HOG1, stronger effect = lower value 0.163 | [54] 0.0761 | [55] 0.0743 | [56] 0.0974 | [57] 0.0998 | [58] 0.0803 | [59] 0.172 | [60] 0.0859 | [61] 0.0798 | [62] 0.0749 | [63] 0.0885 | [64] 0.106 | [65] 0.0728 | [66] 0.11 | [67] 0.0867 | [68] 0.0765 | locus YNL183C, strain NPR1, stronger effect = lower value 0.00429 | [69] 0.076 | [70] 0.104 | [71] 0.0819 | [72] 0.0835 | [73] 0.0849 | [74] 0.106 | [75] 0.0874 | [76] 0.0797 | [77] 0.0829 | locus YOR231W, strain MKK1, stronger effect = lower value 0.122 | [78] 0.072 | [79] 0.139 | [80] 0.0977 | [81] 0.0807 | [82] 0.0919 | [83] 0.139 | [84] 0.0779 | locus YPL256C, strain CLN2, stronger effect = lower value 0.143
